Screens as filed in PubChem BioAssay.
Tau fluor counter: counter-screen for tau fibril formation inhibitors. AID 1463. Potency, µM (doses to about 57.7 µM), without a hit: at the highest dose activity change, negative = decrease. 280,000 compounds, 0.93% hits. tau K18 P301L Alexa594 fluorescence, heparin fibrillization; note: nearly all actives have a fitted effect of over 55% in size
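Human tau K18 P301L (15 uM unlabeled, 0.24 uM Alexa 594-labeled) in 100 mM sodium acetate pH 7 with 20 uM heparin, 6 hr at 37 C. ThT 30 uM added, 1 hr ambient; Alexa 594 FP and total fluorescence read at 555/632 nm.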
Tau ThT inhib: blocks human tau fibril formation measured by thioflavin T; P10636; 270,000 compounds, 2.1% hits; AID 1460; Potency, µM (highest dose often 57.4 µM), for the others: top-dose activity, negative = inhibition, usual class: inhibitors; recombinant tau K18 P301L (four-repeat tau fragment), heparin-induced fibrillization, ThT fluorescence; note: nearly all actives have a fitted effect of over 55% in size
Target sequence (P10636 561-689 P618L limits assumed): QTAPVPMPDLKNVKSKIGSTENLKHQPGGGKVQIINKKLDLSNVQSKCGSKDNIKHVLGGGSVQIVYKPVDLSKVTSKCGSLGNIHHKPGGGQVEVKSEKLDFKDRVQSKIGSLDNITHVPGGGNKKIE
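Heparin-induced (20 uM) aggregation of recombinant human K18 P301L tau, 15 uM unlabeled with 0.24 uM labeled, pH 7 acetate buffer, 6 hr at 37 C with compound. Fibrils quantified by 30 uM ThT fluorescence after 1 hr ambient incubation.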
JMJD2E inh: JMJD2E (human) inhibition; B2RXH2; JMJD2E catalytic domain, FDH-coupled NADH fluorescence (FDH is formaldehyde dehydrogenase); Potency, µM (top dose mostly 57.1 µM), without a hit: at the top dose activity change, negative = inhibition, actives largely listed as inhibitors; 230,000 compounds, 1.6% hits; active = well fitted inhibition curve with a large enough effect, not every such curve was filed as active; inconclusive = small, poorly fitted or top-dose-only effect, or another doubt; inactive = no such curve, though single readings can be large or run the other way;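 note: 0% = wells with enzyme and -100% = buffer wells without enzyme; nearly all actives have a fitted effect of over 50% in size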
Target sequence (B2RXH2 1-337 limits assumed): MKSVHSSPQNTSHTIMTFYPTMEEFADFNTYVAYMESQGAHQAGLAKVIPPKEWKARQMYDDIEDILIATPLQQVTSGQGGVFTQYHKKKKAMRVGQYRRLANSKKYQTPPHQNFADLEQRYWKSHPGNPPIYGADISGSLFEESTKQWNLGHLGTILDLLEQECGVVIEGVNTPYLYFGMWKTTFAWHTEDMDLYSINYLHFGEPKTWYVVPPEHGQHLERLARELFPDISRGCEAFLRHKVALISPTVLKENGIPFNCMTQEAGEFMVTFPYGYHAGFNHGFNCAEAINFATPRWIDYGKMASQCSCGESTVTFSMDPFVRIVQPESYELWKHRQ
ALDH1A1 inh: ALDH1A1 (human) enzyme inhibition; Potency, µM (titrated, usually from 75.3 µM), for the others: at the highest dose activity, negative = inhibition, most hits filed as inhibitors; P00352; 220,000 compounds, 7.3% hits; AID 1030; Purified ALDH1A1, NADH fluorescence, propionaldehyde substrate; active = well fitted inhibition curve with a large enough effect, not every such curve was filed as active; inconclusive = small, poorly fitted or top-dose-only effect, or another doubt; inactive = no such curve, though single readings can be large or run the other way;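 note: plate controls were no enzyme wells and a reference inhibitor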
HPGD block: inhibitors of human 15-hydroxyprostaglandin dehydrogenase (HPGD) | P15428 | purified HPGD, NADH fluorescence kinetic, PGE2 substrate | Potency, µM, inactives show at the top dose activity change, negative = inhibition, actives largely listed as inhibitors | 150,000 compounds, 4.3% hits | AID 894; active = well fitted inhibition curve with a large enough effect, not every such curve was filed as active; inconclusive = small, poorly fitted or top-dose-only effect, or another doubt; inactive = no such curve, though single readings can be large or run the other way
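20 nM HPGD preincubated 15 min at room temperature with compound in 50 mM Tris-HCl pH 8, 0.01% Tween 20. Started with 1 mM NAD+ and 30 uM prostaglandin E2; NADH fluorescence (360/450 nm) read 5 times over 30-s intervals, last minus first.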
Tau fibril FP: inhibitors of human tau fibril formation; 280,000 compounds, 0.39% hits; K18 P301L tau heparin fibrillization, Alexa594 FP, 6 h; P10636; Potency, µM (top dose mostly 57.7 µM), without a hit: top-dose activity, negative = inhibition, hits mostly inhibitors; note: nearly all actives have a fitted effect of over 55% in size
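Recombinant K18 P301L […], labeled with Alexa 594 at 0.24 uM over 15 uM unlabeled; heparin inducer 20 uM final; 37 C, 6 hr; FP endpoint.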
An asterisk follows results filed as active; ? = inconclusive; . = no result given; [ ] = another dose, or the depositor's remark. A selection: hits, their analogues and other compounds. The true share with any hit is near 9.9%. Unless noted, calls come from the whole dose curve; as a rule, active = well fitted curve in the direction sought with a large enough effect; inconclusive = small, poorly fitted or top-dose-only effect, or another doubt; inactive = no such curve, though single readings can be large; an effect the other way counts as inactive or inconclusive. Unless noted, % is set by controls: 0 for no effect and ±100 for the full control effect; potency is the fitted concentration of half-maximal effect.

SMILES	Tau fluor counter	Tau ThT inhib	JMJD2E inh	ALDH1A1 inh	HPGD block	Tau fibril FP
COc1ccc(NC(=O)CCS(=O)(=O)c2cc(Br)cc3c2N(C(C)=O)CC3)c(OC)c1	3%	-3%	.	.	.	-5%
COc1ccc(S(=O)(=O)Nc2cccc(C(C)=O)c2)cc1Br	-9%	-2%	2%	32µM*	.	-6%
O=c1[nH]c(C2CCCN(S(=O)(=O)c3ccccc3)C2)nc2c1nnn2Cc1ccccc1Br (stereo not given)	-12%	-4%	.	.	.	5%
Cn1c(=O)c2c(nc(N3CCCCCC3)n2CCSc2nc3ccccc3o2)n(C)c1=O	-7%	-6%	4%	4.5µM*	-9%	2%
CCc1ccc(NC(=O)CSc2nc3n[nH]c(C)c3c(=N)n2-c2ccc(C)cc2)cc1	-12%	3%	.	.	.	-2%
COc1ccccc1OCCNC1CCCC1	7%	13%	1%	?	-9%	-2%
O=C1c2ccccc2C(=O)c2c(Nc3ccc(CCO)cc3)ccc(O)c21	1.8µM*[quencher]	2.8µM*	-26%	-7%	.	?
COc1cccc(C2CCCCN(C)C2=O)c1 (stereo not given)	-2%	-4%	13%	6%	.	4%
Oc1cccc(-c2nc3ccccc3s2)c1	-26%	-17%	1%	-7%	-12%	-1%
CCCOc1ccc(C(=O)CCNc2cccc(Cl)c2)cc1	-25%	?	-6%	7.9µM*	.	6%
Cn1c(=O)[nH]c(=O)c2c1nc(SCCN1CCOCC1)n2CCCc1ccccc1	-6%	-8%	-4%	-11%	35µM*	-3%
Cc1ccc2c(c1)CCCN2C(=O)c1cc2ccccc2oc1=O	-13%	-11%	-1%	14µM*	-14%	-8%
CC1CCCN(CC(O)CN)C1 (stereo not given)	8%	-4%	56%	4%	-9%	6%
CCN(CC)S(=O)(=O)c1cccc(C(=O)Nc2sc3c(c2C#N)CCC(C)C3)c1 (stereo not given)	-28%	-10%	.	.	.	-7%
O=C(Cc1cccs1)N1CCN(c2ccc([N+](=O)[O-])cc2)CC1	-17%	3.5µM*	-1%	25µM*	.	-2%
NC1CCN(c2c(F)cc3c(=O)c(C(=O)O)cn(C4CC4)c3c2Cl)C1 (stereo not given)	19%	5%	-1%	19%	.	1%
COc1cc(-c2nn3c(C4CCCCC4)nnc3s2)cc(OC)c1OC	4%	-2%	?	?	?	1%
COc1ccc(OC)c(-n2nnnc2SCC(=O)Nc2ccccc2N2CCOCC2)c1	-7%	-6%	-14%	1%	.	5%
CN1C(=O)/C(=C/c2ccc(-c3ccccc3[N+](=O)[O-])o2)SC1=Nc1ccc(Cl)c(C(=O)O)c1	-14%	14µM*	0%	13µM*	14µM*	-11%
O=C(Cn1cnc2cc([N+](=O)[O-])ccc2c1=O)NCCc1ccc(F)cc1	-13%	?	-11%	32µM*	.	7%
S=c1[nH]nc(-c2cccnc2)n1C1CCCCC1	-15%	-12%	-4%	-1%	-13%	-4%
Cc1nc(N)sc1-c1csc(Nc2ccccc2)n1	25µM*[quencher]	11µM*	-1%	18µM*	-8%	?
Cc1ccc2nc(/C(C#N)=C/c3cccc(Br)c3)[nH]c2c1	?	5µM*	.	.	.	-4%
O=C1CCCC2=C1C(c1ccco1)Nc1ccc(C(=O)c3ccccc3)cc1N2 (stereo not given)	-18%	?	-24%	20µM*	-28%	-3%
C[C@H]1CC2[C@@H]3CCC4=CC(=O)C=C[C@]4(C)[C@@]3(F)[C@@H](O)C[C@]2(C)[C@@]1(O)C(=O)CO (stereo not given in full)	-22%	-14%	5%	-2%	-10%	-12%
SMILES	Tau fluor counter	Tau ThT inhib	JMJD2E inh	ALDH1A1 inh	HPGD block	Tau fibril FP
Cn1c(C(=O)NCCc2ccccc2)cc2sc(Cl)cc21	-29%	?	.	.	.	-12%
CCC(C)Sc1nc2c(c(=O)[nH]c(=O)n2C)n1Cc1ccc(Cl)cc1 (stereo not given)	-5%	-9%	7%	8.9µM*	-7%	-4%
Cc1ccccc1N=Cc1cccc(O)c1O	?	7.9µM*	11µM*	5µM*	-7%	?
CCOC(=O)c1c(NC(=O)/C=C/c2ccccc2)sc2c1CCCC2	-10%	-6%	.	.	.	-6%
CC(=O)c1cccc(NC(=O)Cn2cc(C(=O)c3cccc(Cl)c3)c(=O)c3ccc(C)nc32)c1	?	-15%	.	.	.	?
O=C(NCc1ccccn1)c1ccc(Cl)cc1Cl	3%	-2%	0%	7%	20µM*	3%
CC1(C)CC2C1CCC1(C)OC2(C)CCC1O (stereo not given)	-11%	-6%	-1%	-2%	-3%	-13%
COC(=O)c1ccc2c(=O)n(CCCCCC(=O)NCc3ccc(Cl)cc3)c(=O)[nH]c2c1	-10%	-17%	.	.	.	?
CCOC(=O)c1sc(NC(=O)CSc2ccccn2)c(C#N)c1C	-3%	-3%	4%	25µM*	1%	0%
N#Cc1c(NC(=O)C2CCCO2)sc2c1CCCCCC2 (stereo not given)	-23%	-16%	6%	14µM*	?	1%
Cc1ccccc1Nc1nc(-c2sc(NC(=O)c3ccco3)nc2C)cs1	?	?	-5%	20µM*	?	4%
COC(=O)C1CSC(C(=O)OC)N1C(=O)CN1CCN(c2ccccc2)CC1 (stereo not given)	5%	2%	-5%	6%	.	0%
COC(=O)CS(=O)(=O)c1nnc([C@H](Cc2ccccc2)NC(=O)OC(C)(C)C)o1	5%	?	-7%	8.9µM*	11µM*	-12%
CCN1C(=O)C(O)(CC(=O)/C=C/C=C/c2ccccc2)c2ccccc21 (stereo not given)	1%	-3%	7%	?	-22%	3%
COc1ccc(N2CCN(S(=O)(=O)c3ccc(CC(C)C)cc3)CC2)cc1	-17%	4%	.	.	.	3%
O=S(=O)(CCc1ccccc1)c1nnnn1-c1ccccc1	0%	6%	-7%	8%	-2%	1%
COc1cc([N+](=O)[O-])ccc1-c1ccc(C(=O)Nc2ccc(NC(C)=O)cc2)o1	?	5µM*	2%	0.89µM*	28µM*	-6%
O=C1c2cccc3c(O)ccc(c23)C(=O)N1Cc1ccco1	-25%	?	-13%	13µM*	.	-10%
O=C(Nc1ccc(S(=O)(=O)N2CCOCC2)cc1)c1ccc2c(c1)OCO2	-18%	.	-1%	.	.	-4%
C=CCN1C(=O)N/C(=C/c2ccc(N3CCOCC3)o2)C1=O	-28%	7.9µM*	-12%	?	-20%	?
